Screening results: PubChem BioAssay, The Scripps Research Institute Molecular Screening Center
FBW7 activator: FBW7 E3 ligase activators, primary screen, biochemical, AlphaScreen, human | F-box/WD repeat-containing protein 7 (Homo sapiens), Q969H0 | AlphaScreen FBW7–phospho-cyclin E peptide binding, activator screen | normalized activity (activation), % at 26.1 µM | hit rate 0.13% among 650,000; in the data active = normalized activity above about 1.9%;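 note: purified mutant Fbw7 with reduced substrate affinity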
Target sequence (Q969H0 whole entry, looked up): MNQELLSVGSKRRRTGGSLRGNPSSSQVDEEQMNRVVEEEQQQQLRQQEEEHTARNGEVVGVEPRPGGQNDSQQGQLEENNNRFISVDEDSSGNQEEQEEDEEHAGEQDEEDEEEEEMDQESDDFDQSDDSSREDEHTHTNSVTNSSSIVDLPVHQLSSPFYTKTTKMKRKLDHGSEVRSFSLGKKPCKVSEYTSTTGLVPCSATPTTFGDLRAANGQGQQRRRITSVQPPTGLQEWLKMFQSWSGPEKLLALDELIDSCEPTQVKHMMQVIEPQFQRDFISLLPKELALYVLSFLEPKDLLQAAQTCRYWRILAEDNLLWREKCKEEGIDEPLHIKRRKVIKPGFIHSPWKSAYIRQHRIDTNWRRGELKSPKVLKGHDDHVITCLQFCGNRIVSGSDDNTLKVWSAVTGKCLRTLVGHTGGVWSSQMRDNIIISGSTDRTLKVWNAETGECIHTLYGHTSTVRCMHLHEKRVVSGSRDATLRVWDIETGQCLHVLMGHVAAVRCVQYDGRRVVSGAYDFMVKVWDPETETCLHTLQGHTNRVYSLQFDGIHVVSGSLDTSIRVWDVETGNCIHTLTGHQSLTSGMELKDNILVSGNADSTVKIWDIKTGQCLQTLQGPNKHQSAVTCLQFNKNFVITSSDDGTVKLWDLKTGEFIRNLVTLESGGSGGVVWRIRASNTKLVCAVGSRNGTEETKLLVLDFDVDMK
MITF primary: MITF inhibitors, primary screen, biochemical, AlphaScreen, human. AID 1259374, 2018. inhibition, % at 2.6 µM. AlphaScreen MITF homodimerization, bead proximity signal. hit rate 0.91% among 650,000; in the data active = inhibition above about 50%;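 note: 0% = vehicle wells with protein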
GPR151 activ: activators of human GPR151, primary screen, cell-based, PathHunter beta-arrestin, luminescence. G-protein coupled receptor 151 (Homo sapiens), Q8TDV0. PathHunter beta-arrestin GPR151 cells. activation, % at 11.2 µM. hit rate 1% among 650,000; in the data active = activation above about 4.9%;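 note: 0% = median of compound wells and 100% = cells with positive control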
TEAD-YAP block: TEAD-YAP interaction inhibition, primary screen, TEAD-YAP interaction inhibitor project, luminescence, HEK-TIYL cells. TEAD-Gal4/YAP UAS-luciferase luminescence. inhibition, % at 9.12 µM. hit rate 1.4% among 640,000; in the data active = inhibition above about 32%;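 note: 0% = median of test compound wells and 100% = reference inhibitor wells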
* hit, by the source's call. Only some compounds are listed: those with a hit (about 3.5% of all), similar ones and a draw of the others.

SMILES	FBW7 activator	MITF primary	GPR151 activ	TEAD-YAP block
CCOC(=O)CCN(Cc1ccccc1F)S(=O)(=O)c1ccc(Br)cc1	0.2	14.8	-1.0	-8.0
CCOC(=O)c1sc(NC(=O)c2ccccc2OC)c(C#N)c1C	-0.2	5.4	-0.5	-9.8
COc1ccccc1C(=O)O/N=C(\N)c1ccccn1	0.0	0.8	-7.9	38.4*
CCOc1ccc(C2Nc3ccc(C(=O)c4ccccc4)cc3NC3=C2C(=O)CCC3)cc1 (stereo not given)	0.2	17.0	1.6	47.4*
Cc1ccccc1N1C(=O)c2ccc(C(=O)OCC(C)C)cc2C1=O	0.1	13.8	-1.8	-0.6
CN(Cc1ccccc1)c1cc(-c2ccncc2)nc(-c2cccnc2)n1	-0.1	6.0	1.3	-7.4
Cc1nonc1CC(=O)N[C@@H](Cn1nc(-c2cccs2)ccc1=O)C(C)C	0.2	12.8	0.5	1.4
O=C1OCC2=C1C(c1ccc3c(c1)OCO3)Nc1ccc3ccccc3c12 (stereo not given)	0.0	-8.5	1.7	53.9*
NC(=O)c1ccc(-c2nc(NCCN3CCOCC3)c3ncn(-c4ccccc4)c3n2)cc1	0.0	7.0	3.6	60.7*
CC1CCN(c2cc(NCCO)c3c4c(onc24)-c2ccccc2C3=O)CC1	-0.4	38.3	-0.8	4.9
COc1ccc(C(=O)Nn2c(SCc3ccc([N+](=O)[O-])cc3)nc3ccccc3c2=O)cc1	0.0	2.3	3.1	48.9*
CCOc1cc(CN2CCN(Cc3cccc(Cl)c3)CC2)ccc1OC	0.0	40.2	1.4	15.4
COc1ccc(C)cc1N(CC(=O)Nc1ccccc1F)S(C)(=O)=O	0.0	2.4	-1.4	7.5
CCCC(=O)NC(c1ccccc1)c1cc([N+](=O)[O-])c2cccnc2c1O (stereo not given)	-0.7	75.7*	0.8	2.1
OCCNc1nc(Nc2ccc(-n3ccnc3)cc2)nc2c1ncn2-c1ccsc1	-0.1	4.3	0.9	47.5*
Oc1c(C(c2ccncc2)N2CCCCC2)ccc2cccnc12 (stereo not given)	-0.2	72.3*	0.1	14.6
CSc1ccc(C(Nc2ccccn2)c2ccc3cccnc3c2O)cc1 (stereo not given)	-1.0	8.1	0.5	77.9*
COc1ccccc1N1CCN(C(=O)c2ccc3c(=O)n(Cc4ccc5c(c4)OCO5)c(=S)[nH]c3c2)CC1	0.0	-4.4	-0.4	-1.8
COc1ccc(/C=N/NC(=O)c2cccnc2)cc1Cn1cnc([N+](=O)[O-])n1	0.2	10.8	-0.1	45.2*
COc1cc(Nc2nc(-c3ccc(C(N)=O)cc3)nc3c2ncn3-c2ccsc2)cc(OC)c1OC	-0.1	10.5	-0.1	53.9*
Cc1oc(C)c2c(=O)cc(-c3ccc(O)c(O)c3)cc(O)c12	-1.0	86.9*	0.0	3.9
COc1ccc(C(=O)Nn2c(SCC(=O)c3ccc(F)cc3)nc3ccccc3c2=O)cc1	0.1	10.5	0.0	46.2*
O=C(O)c1cc(-c2cccnc2)nc2ccc(Br)cc12	0.7	7.4	-0.9	2.4
COc1ccc(OC)c(NC(=O)Cn2c(-c3ccccc3)cc(C(C)=O)c2C)c1	0.0	-8.3	0.0	-10.3
Cc1nc(SCC(=O)Nc2cc(C)on2)c2c(-c3cccs3)csc2n1	0.0	5.6	0.5	1.4
SMILES	FBW7 activator	MITF primary	GPR151 activ	TEAD-YAP block
CC(C)C(=O)Nc1ccc2nn(-c3ccccc3)nc2c1	0.1	5.3	-0.7	46.1*
COc1ccc(-n2c(SCC(=O)Nc3ccc([N+](=O)[O-])cc3Cl)nc3[nH]ncc3c2=O)cc1	0.0	5.0	0.4	32.5*
CC(NC(=O)C(=O)N/N=C/c1cccc(Br)c1)c1ccccc1 (stereo not given)	0.1	12.0	-1.0	3.8
O=C(Nc1ccccc1)C1=C(c2ccccc2)S(=O)(=O)CCS1(=O)=O	0.5	11.4	0.6	80.9*
O=C(CC(Sc1cccc2cccnc12)c1ccc(OC(F)F)cc1)c1ccco1 (stereo not given)	-2.1	-13.7	-1.6	51.1*
CCOC(=O)[C@@H]1Nc2ccc(C(=O)O)cc2[C@@H]2C=CC[C@H]12	-0.6	73.7*	-1.4	-0.2
COCCCNC(=O)C1CCN(S(=O)(=O)c2ccc(Br)cc2)CC1	0.2	1.7	-0.7	10.0
COc1cc2[nH]c(=S)n(NC(=O)c3ccccc3)c(=O)c2cc1OC	0.0	3.1	-1.8	11.5
CC(C)n1cnc2c(Nc3ccc(F)cc3)ncnc21	-0.1	17.6	-5.9	54.3*
NC(=O)C1CCN(C2CC(=O)N(Cc3ccc(F)cc3)C2=O)CC1 (stereo not given)	0.2	21.5	-0.4	5.6
C=CCOc1ccc(/C=C2/SC(N3CC(C)OC(C)C3)=NC2=O)cc1 (stereo not given)	-0.1	-9.4	1.9	0.8
COc1ccc(Nc2ncnc3sc4c(c23)CCC4)cc1O	-0.1	5.4	-1.1	37.0*
COc1ccc(CCNc2ncnc3[nH]ncc23)cc1	0.1	-2.2	2.4	24.7
CCOC(=O)C1=C(C)Nc2ncnn2C1c1cc(Br)c(OC)c(OC)c1 (stereo not given)	0.0	-4.4	-2.3	50.5*
N/C(=N\OC(=O)c1ccccc1F)c1ccccn1	0.6	18.0	-8.5	81.7*
CC(C)n1cnc2c(NCC3CCCO3)nc(-c3ccccc3)nc21 (stereo not given)	0.0	2.3	0.2	13.0
Cc1ccc(C(=O)Nc2ccccc2C(N)=O)s1	0.1	-3.9	-0.9	-34.8
CCn1nc2c3c(C)c(C)sc3nc(C(C)C)n2c1=O	-0.1	4.7	1.8	6.3
CCCNc1ccc2ncc(-c3cccc(C(C)=O)c3)n2n1	0.1	-15.5	0.1	34.2*
c1ccc(-c2cnc3ccc(NCc4ccccn4)nn23)cc1	-0.1	-3.7	0.0	38.9*
O=C(Nc1nc(-c2ccccn2)cs1)c1ccc(Oc2ccccc2)cc1	-0.1	0.4	-1.3	43.0*
CCCN(CCC)S(=O)(=O)c1ccc(C(=O)Nc2nc3c(ccc4ccccc43)s2)cc1	-0.1	-4.1	-1.4	7.8
CCOC(=O)N1CCN(C(=O)c2ccc(Cn3c(=S)[nH]c4ccccc4c3=O)cc2)CC1	0.0	-6.4	-0.7	45.3*
COc1cc(OC)cc(C(=O)Nc2nc(-c3ccccn3)cs2)c1	-0.3	17.8	0.0	49.1*
Oc1ccc(Br)cc1CN1CCC(N2CCCCC2)CC1	-0.6	45.9	-0.6	-0.6
